Rows were chosen to be rich in hits. Some 21% of all compounds tested hit in one or more screens of this group.
ClpP mod – qHTS Assay for Activators of ClpP; purified B. subtilis ClpP, FRET peptide cleavage, 20 min; AID 651965, 2013; Potency, µM (titrated, usually from 57.5 µM), inactives show at the highest dose activity change, negative = active; ATP-dependent Clp protease proteolytic subunit (Bacillus subtilis (strain 168)), P80244; actives 1.9% (n = 340,000); active = well fitted falling curve with a large enough effect; inconclusive = small, poorly fitted or top-dose-only effect; inactive = no such curve, though single readings can be large or run the other way; note: potency is the fitted concentration of half-maximal effect; the source files actives as falling curves though it sought activators and does not explain the sign; nearly all actives have a fitted effect of over 65% in size
Target sequence (P80244 whole entry, looked up): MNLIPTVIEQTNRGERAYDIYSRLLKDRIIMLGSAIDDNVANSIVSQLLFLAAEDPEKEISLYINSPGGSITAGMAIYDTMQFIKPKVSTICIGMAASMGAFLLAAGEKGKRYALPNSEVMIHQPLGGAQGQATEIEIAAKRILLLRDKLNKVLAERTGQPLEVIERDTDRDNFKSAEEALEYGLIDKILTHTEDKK
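ClpP 10 microg/mL final, pH 8 Tris/KCl buffer with BSA, glycerol, Tween-20; compound pinned in; FRET-FV substrate; RT 20 min; Ex320/Em430; ΔFRET vs ADEP 5.8 microM, DMSO, no enzyme.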
IL1B secr inh – qHTS for Inhibitors of Inflammasome Signaling: IL-1-beta AlphaLISA Primary Screen. THP-1 LPS/ATP IL-1B secretion, AlphaLISA, 16 h; hits give low values. activity change, % at 57.5 µM. actives 4.7% (n = 360,000); in the data active = activity change below about -50%; inconclusive = mostly about -30% to -49%; note: % is set by controls: 0 for no effect and ±100 for the full control effect
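THP-1 cells pretreated 1 hr with compounds (up to 57.5 uM final), then stimulated with LPS (250 ng/mL final) plus ATP (1.25 mM final); secreted IL-1B measured by AlphaLISA after 16 hr, decreased signal indicating inhibition.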
TDP1 cell noCPT – qHTS for Inhibitors of human tyrosyl-DNA phosphodiesterase 1 (TDP1): qHTS in cells in absence of CPT. DT40 Tdp1-/- hTDP1 cells, no CPT, ATP luminescence, 48 h. Potency, µM (series often up to 46.2 µM), inactives show at the highest dose activity change, negative = growth inhibition, actives largely listed as inhibitors. actives 15% (n = 420,000). AID 686978, 2013; note: potency is the fitted concentration of half-maximal effect; % is set by controls: 0 for no effect and ±100 for the full control effect; nearly all actives have a fitted effect of over 55% in size
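Seeded 400 DT40-hTDP1 cells/well (vehicle DMSO, no 20 nM CPT); pinned compounds; ≥48 hr at 37 °C; CellTiter-Glo luminescence as viability measure.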
TDP1 cell CPT – qHTS for Inhibitors of human tyrosyl-DNA phosphodiesterase 1 (TDP1): qHTS in cells in presence of CPT; chicken DT40 Tdp1-/-;hTDP1 cells + 20 nM CPT, ATP luminescence, 48 h; Potency, µM (doses to about 46.2 µM), inactives show at the highest dose activity change, negative = growth inhibition, hits mostly inhibitors; actives 12% (n = 420,000); AID 686979, 2013; note: potency is the fitted concentration of half-maximal effect; % is set by controls: 0 for no effect and ±100 for the full control effect; nearly all actives have a fitted effect of over 55% in size
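Chicken DT40 Tdp1-/- cells complemented with human TDP1, 400 cells/well, exposed to compounds plus 20 nM camptothecin for at least 48 h at 37 C; viability read as ATP content by CellTiter-Glo luminescence.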
DRD3 antagonist – qHTS of D3 Dopamine Receptor Antagonist: qHTS; D3R cells, DiscoveRx beta-arrestin luminescence, antagonist mode; hits give low values; max response, negative = inhibition, %; D(3) dopamine receptor (Homo sapiens), P35462; actives 2.5% (n = 360,000); in the data active = max response below about -50%; inconclusive = no clear call, values can overlap the other calls; note: % is set by controls: 0 for no effect and ±100 for the full control effect
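Cells plated overnight at 1500 cells/well, then exposed to library compounds with dopamine controls for 90 minutes at 37 degrees C. DiscoveRx reagent added for 30–60 minutes at room temperature; luminescence read, quantitative HTS format.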
D3 ag – qHTS of D3 Dopamine Receptor Agonist: qHTS; D(3) dopamine receptor (Homo sapiens), P35462; D3R DiscoveRx beta-arrestin cells, luminescence, 90 min; max activation, %; actives 0.58% (n = 410,000); AID 652048, 2013; in the data active = max activation above about 30%; note: 0% is about no effect
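Agonist-mode cell screen: cells plated at 1500/well and incubated overnight at 37 °C, then exposed to library compounds for 90 min at 37 °C. Detection reagent was added for 30–60 min at room temperature, and luminescence was read.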
Starred values were filed as active, the others as inactive; ? = inconclusive; . = no result given. Unless noted, calls come from the whole dose curve; as a rule, active = well fitted inhibition curve with a large enough effect; inconclusive = small, poorly fitted or top-dose-only effect; inactive = flat fitted curve, though single readings scatter.

SMILES | ClpP mod | IL1B secr inh | TDP1 cell noCPT | TDP1 cell CPT | DRD3 antagonist | D3 ag
CCc1nc2ccc(C(=O)N(C)Cc3ccccc3)cn2c1N(C)Cc1ccc(OC)cc1 | -0.2% | -14.1 | 11.6µM* | 11.6µM* | 21.6 | 1.1
O=C(CCCOc1ccc(Cl)cc1Cl)N/N=C/c1ccccc1O | -7.3% | 0.0 | 5.17µM* | 5.17µM* | -20.3 | 6.1
O=c1c2c(nc3cc(-c4ccccc4)[nH]n13)CCC2 | 11.2µM* | 18.9 | -5.2% | 4.5% | 3.8 | -2.0
CCN(C(=S)Nc1ccc(OC(F)F)cc1)C1CCCCC1 | 0.7% | ? | -23.3% | -1.1% | 9.4 | 5.5
O=C(C(=O)N1CCN(c2cccc(Cl)c2)CC1)c1cn(CC(=O)N2CCOCC2)c2ccccc12 | -0.9% | ? | -3.1% | -21.6% | 1.3 | 17.7
COc1ccc(-c2ccc(CN3C(C(C)C)C(=O)N(Cc4cn(CC5CCCCC5)nn4)CCS3(=O)=O)cc2)cc1OC (centres undefined) | ? | ? | 1.64µM* | ? | -8.1 | -4.0
O=C(COc1ccccc1-c1nc(-c2ccccc2)no1)Nc1cccc([N+](=O)[O-])c1 | -0.4% | . | ? | 2.59µM* | . | 15.0
CC(C)C[C@H]1CN(CCCC[C@H]2CNC(=O)C(=O)N2CCc2ccccc2)C(=O)C(=O)N1CCc1ccccc1 | 0.6% | -4.5 | -14.3% | -13.6% | 2.5 | 5.9
COc1ccc(N2CC(NC(=O)COc3ccccc3)CC2=O)cc1OC (centres undefined) | -1.1% | . | 7.3% | -1.2% | . | 8.3
Cc1ccc(S(=O)(=O)N2CCCCC2)cc1C(=O)Nc1ccc(N2CCOCC2)cc1 | 0.5% | 5.8 | 12.6µM* | ? | 1.9 | 0.1
COc1ccc2c(c1)OC[C@H]1[C@H]2N2C(=O)c3ccc(C)cc3NC(=O)[C@@]2(C)[C@H]1c1ccccc1 | -6.4% | ? | ? | 23.1µM* | ? | -7.1
CC(=C1SC(=S)NC1=O)c1ccccc1 | -2.4% | 4.0 | -2.0% | -10.3% | -27.3 | -13.9
O=C(NNc1cccc(Cl)n1)c1ccc(Cl)cc1Cl | -1.5% | -1.1 | 1.8% | 0.3% | 15.7 | 5.8
Nc1ccc(-c2c3ccc(=O)cc-3oc3cc(O)ccc23)cc1C(=O)O | . | -8.9 | -10.0% | 2.8% | -54.9* | -16.3
O=C(c1cccc(Cl)c1)N1CCN(Cc2ccncc2)CC1 | -2.6% | -5.6 | -16.0% | -10.8% | 13.5 | -8.5
CCOc1ccc(OCC)c(NC(=O)CCC(=O)N2CCOc3ccccc32)c1 | 1.4% | . | 25.9µM* | 25.9µM* | . | -0.3
COc1ccccc1CCn1c(=O)c(C)nc2cncnc21 | . | . | ? | 1.9% | . | .
COc1ccccc1-n1cnnc1SCC(=O)Nc1cc(C(C)(C)C)nn1-c1ccccc1 | 0.2% | -3.3 | 13µM* | 10.3µM* | 0.0 | 2.1
CCn1c(/C=C/c2ccc(O)c(O)c2)nc2ccccc2c1=O | -2.6% | -18.6 | 6.51µM* | ? | -18.2 | -0.4
CC(C)c1ccc(CNC(=O)C2CCCN2S(=O)(=O)c2ccccc2)cc1 (centres undefined) | 0.8% | 0.7 | 11.6µM* | ? | 0.8 | 2.1
COc1ccc(/C=C/c2n[nH]c(=O)c(C#N)c2C)cc1 | . | -96.9* | ? | 3.7% | 3.1 | 0.6

Screening data as filed in PubChem BioAssay.
